What follows are sequences tested on VDR:RXRa (NR concentration 270 nM, RXRa partner concentration 90 nM) (assay: PBM binding z-score (relative to random genomic background probes); higher = stronger binding; sequences stand for … in GC…GCGATTGACAGCGTAGAATGAAGG).
Experimental: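 Protein-binding microarray (Agilent 4x180K custom design, double-stranded 60-nt probes: 5' GC cap, 34-nt variable region, 24-nt constant primer region; full probe sequence given). Purified or IVT nuclear receptor:RXRα heterodimers (3:1 NR:RXRα, mostly 270:90 nM) or homodimers were incubated for 1 h in PBS with 2% milk and no ligand, then detected with Alexa488 antibodies. Fluorescence from o1-orientation probes (~5 replicates averaged) was converted to z-scores against 500 random hg19 background probes. Variable regions are seed direct-repeat (DR0–DR5) sites, all their single-nucleotide variants and half-site ablations.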

Sequence	PBM binding z-score
ATCTCTAGGTAAAGATAGTTAAGTGAATGCAAAT	0.487
TGATATAGGTAATACAGGTGAAAGTCGGCATCTA	0.523
ATCGAAAGATCGAGGTGAGTATAGAGAAAGGGAA	-0.327
TCTATTAGTTGGTTAGGGCAACCGAAACAGCGGA	0.428
CGTCAAAGTTCAACCAAGGTAACGTAAAGCACGC	4.77
CTAACTAGGTCAAAGGTCAAAGTCGAGCCAACCA	6.59
CCTACTGGTCCACGAAAGGTCATTGATTCAGTGA	4.24
CCTAGTTGGTAAGGAGGTCACACACCGGATATGA	3.53
CGAACTAGGTCAGAACAGGACAGTGATGGATGAT	0.651
CGTCAAATTTCAAGGTAACGTAACAGAAAGCAGC	0.0191
GCGACTGGGGCAAAGCAGGTTACCGTAAGGTTGG	-0.0193
CGTTCAAGGTCAAGGTCAGTGAAAGAGACTCGAA	5
ACTTACGGGTCAACGAGGTTATAGCGCGCGTATA	7.58
CAAACTAGGTCACGAAAGGTCATAGTCGAATGAC	6.92
CCTTACGGGTCACGAGGTTATAGGACGACGAGCG	4.9
TCAGTCAGGTGAAGGTAACTCAGGTACGCAGTCG	0.652
ACTATAAGTTGAGACGAGGGCAACCGATAGGTTG	1.75
GCTAGTTGGTCAGTAAAAGGTCACACATCGGTCG	3.96
CGTCCAAGGTCAAAGTCAGTGAAAGAGACTCGAA	3.77
TCATATAGGTAAATGCTAGGTGAAAGTCCGATCT	0.886

Sequence	PBM binding z-score
TCGAGTAGGTTAGACGGGGCATTCAGCCAACATA	1.29
CCTTACGGGTCACTACAGGTTATAGCATCGGAGT	4.06
CCTCACGGGTCAAGGTTATAGCACGGGTGGTACG	3.18
ATATGTAGGTAAGCTGGGGTCATTCAGACTAGGC	5.49
ATCTCTAGGTAAATATAGTTCAGTGAATGCAAAT	1.44
GCTGACAGGTGAAACGCAGGTAACTCAGGGTGGC	-0.355
TCGAGTAGGTTAGTCGGGGCATTCACCCAACATA	2.41
CATACAGGGTCAGCGAGGCCAGAGTAGGGACGGC	5.93
ATACCAAGGTGATCGTGAGGTCGTTTATACTAAC	3.6
CGTCCAAGGCCAGAGAGGTCAGTGAATGCCGAGT	4.04
TCATATAGGTAAACAGGTCAAAGTCCGTAAGTTA	2.87
TCTTGTATATCAACAGGAGGTTAAGAAAGATCGA	1.28
CATACAGGGTCAGCTAGGCCAGTGTAGGGACGGC	3.86
TGAATGAAGTTATAAGATCAGGGAACGTTGCAAA	-0.457
ATATGTAGGTTATCGGGTCATTCAATTTGCGCAT	3.87
TGAATGAGGGTAAAGATCAGGGAACGTGGCGTCG	-0.0441
CAAACTCGGTCACAGAGGTCAAAGTCCGTGCGTA	7.57
TCGAGTAGGTTAGTCGGGGCATACAGCCAACATA	1.74
GCAGACAGGTGAAACGCAGCTAACTCAGGGTGGC	-0.847
CGTCCCAGGTCAATGCTAGGTCAGTGAAAGCATT	3.68
